The campaign covered roughly 310,000 compounds. About 14,000 (4.5%) showed an effect of 50% or more. The effect is printed as a negative number. Only a selection was taken, and strong results are over-represented in it overall.
Target: human ether-à-go-go-related gene (hERG) potassium channel (human, UniProt Q12809)
Assay: primary screen, population patch clamp on CHO cells stably expressing hERG; higher = less effect of the substance
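Note: peak tail current of the secondary pulse compared with the same well before compound.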

human ether-à-go-go-related gene (hERG) potassium channel, sequence (Q12809 whole entry, looked up): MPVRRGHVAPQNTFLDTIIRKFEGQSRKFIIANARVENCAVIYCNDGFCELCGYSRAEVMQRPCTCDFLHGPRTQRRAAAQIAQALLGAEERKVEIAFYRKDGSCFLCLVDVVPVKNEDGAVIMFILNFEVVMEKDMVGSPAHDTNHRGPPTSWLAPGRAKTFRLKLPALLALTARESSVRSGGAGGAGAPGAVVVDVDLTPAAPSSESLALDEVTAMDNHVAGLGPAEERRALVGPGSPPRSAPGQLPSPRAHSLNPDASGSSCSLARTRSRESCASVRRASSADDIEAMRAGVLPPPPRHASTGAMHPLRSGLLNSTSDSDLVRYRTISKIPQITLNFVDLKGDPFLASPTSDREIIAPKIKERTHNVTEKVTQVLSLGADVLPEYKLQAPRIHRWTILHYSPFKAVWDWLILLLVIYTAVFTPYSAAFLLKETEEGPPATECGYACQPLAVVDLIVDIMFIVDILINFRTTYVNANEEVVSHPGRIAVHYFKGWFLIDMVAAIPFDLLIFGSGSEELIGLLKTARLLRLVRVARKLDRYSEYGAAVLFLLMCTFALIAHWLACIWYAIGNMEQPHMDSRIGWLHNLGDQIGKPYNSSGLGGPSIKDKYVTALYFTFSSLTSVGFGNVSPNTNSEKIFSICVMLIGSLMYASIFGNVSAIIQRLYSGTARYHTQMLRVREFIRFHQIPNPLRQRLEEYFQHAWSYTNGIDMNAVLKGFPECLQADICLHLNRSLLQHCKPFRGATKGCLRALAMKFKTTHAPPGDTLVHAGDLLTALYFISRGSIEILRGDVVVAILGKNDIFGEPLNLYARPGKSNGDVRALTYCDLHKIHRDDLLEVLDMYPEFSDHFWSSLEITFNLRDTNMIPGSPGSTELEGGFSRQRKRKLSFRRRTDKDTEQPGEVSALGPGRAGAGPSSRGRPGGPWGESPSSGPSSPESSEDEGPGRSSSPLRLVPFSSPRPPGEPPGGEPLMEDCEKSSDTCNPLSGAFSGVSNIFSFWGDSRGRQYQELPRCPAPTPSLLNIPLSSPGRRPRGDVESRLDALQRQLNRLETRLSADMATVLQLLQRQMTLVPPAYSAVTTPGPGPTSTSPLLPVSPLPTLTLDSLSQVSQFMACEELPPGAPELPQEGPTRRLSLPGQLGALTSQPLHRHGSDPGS

Row | Compound | hERG current change (%, negative = inhibition) at 10uM [%]
1 | COc1ccc(C[C@H]2CN3C(=NC[C@@H]3Cc3ccccc3)N2CCNC(=O)CCC2CCCCC2)cc1 | -73.7
2 | CCOc1ccc(CN(C)C(=O)NNC(=O)c2ccc(C)cc2)cc1OC | 16.8
3 | CCc1ccccc1NC(=O)COc1ccc2c(c1)OCO2 | -4.6
4 | Fc1cccc(C2CCCCN2Cc2nc(C3CC3)no2)c1 (stereo not shown) | 13.3
5 | Cl.Fc1ccc(C(OCCN2CCCC2)c2ccc(Br)cc2)cc1 (stereo not shown) | -75.8
6 | CCOC(=O)C1(Cc2ccc(Cl)cc2)CCN(C(=O)C2CCCO2)CC1 (stereo not shown) | -33.2
7 | Clc1ccc(-n2nnnc2-c2cnc3ccc(Cl)cc3c2-c2ccccc2)cc1 | 5.46
8 | COc1ccccc1C(=O)Nc1ccc2nc3n(c(=O)c2c1)CCCC3 | -36.3
9 | O=C(O)c1ccccc1NC(c1ccccc1)c1ccc(Cl)cc1 (stereo not shown) | 19.8
10 | CN1CCN(c2ccccc2NC(=O)c2cccs2)CC1 | -47.5
11 | COc1ccccc1NC(=O)N(Cc1cc2cc(OC)c(OC)cc2[nH]c1=O)CC1CCCO1 (stereo not shown) | -9.13
12 | COc1cccc(CC(=O)Nc2cc(S(=O)(=O)N3CCCCC3)ccc2C)c1 | -15.9
13 | O=C(NC1CCN(C(=S)NCc2ccco2)CC1)c1ccc(F)cc1 | -51.6
14 | O=C(CCCN1C(=O)c2ccccc2C1=O)N1CCC(c2ccccc2)C1 (stereo not shown) | -58.6
15 | CCOc1ccccc1C(=O)Nc1cc(C(=O)NCC(C)C)ccc1Cl | 12
16 | CCC(NC(=O)Nc1ncccc1C)(C(F)(F)F)C(F)(F)F | -3.33
17 | COc1cc(CNCCN2CCOCC2)ccc1OCc1ccccc1Cl.Cl | -45.7
18 | Fc1ccc(Oc2nnnn2-c2ccccc2)cc1 | 44.8
19 | O=C(CSc1nnc(-c2ccco2)n1Cc1ccccc1)c1ccc(F)cc1 | -45.7
20 | O=C(Nc1nc2ccccc2s1)c1cccc(S(=O)(=O)N2CCc3ccccc32)c1 | -7.03
21 | O=C(Nc1cccc(-c2ccc(N3CCOCC3)nn2)c1)c1ccccc1 | -30.8
22 | Cl.OCCNCCNCc1ccccc1OCc1ccccc1 | 8.83
23 | CCCCc1nc(S(=O)(=O)c2ccc(Cl)cc2)c(N2CCOCC2)o1 | -69.6

Row | Compound | hERG current change (%, negative = inhibition) at 10uM [%]
24 | COCCn1c(SCC(=O)Nc2cc(OC)ccc2OC)nc2c(c1=O)SC(C)C2 (stereo not shown) | -18.5
25 | O=C(c1ccc(F)cc1)N1CCC(C(=O)N2CCN(Cc3ccc4c(c3)OCO4)CC2)CC1 | -10.5
26 | C=CCn1c(SCn2nnc3ccccc3c2=O)nnc1-c1ccc(F)cc1 | -28.9
27 | Cc1nc(CN2CCN(Cc3nc(C(c4ccccc4)c4ccccc4)no3)CC2)cs1 | -45.5
28 | CCC(C)N(C)Cc1cccc(C2(O)CCN(S(=O)(=O)c3ccc(F)c(C)c3)CC2)c1 (stereo not shown) | -72.4
29 | CCCCN(C1CCS(=O)(=O)C1)S(=O)(=O)c1ccc(OC)cc1 (stereo not shown) | -24.5
30 | O=[N+]([O-])c1ccc(NCCO)c2ncccc12 | 2.11
31 | Cc1ccc(-c2cc(C(=O)NCCCN3CCOCC3)no2)cc1 | -30.8
32 | CCN(CC)CCCNC(=O)c1cc2c(Cl)nc3ccccc3c2s1 | -47.1
33 | Clc1ccccc1CSc1nnc(-c2cccnc2)n1Cc1ccco1 | -43.1
34 | Cc1ccc(Sc2cc(C(=O)NCCCN(C)C)c3ccccc3n2)cc1 | -56.5
35 | Cc1cc(C)c2c(c1)c(C)cc1nnc(SCC(=O)NCc3ccco3)n12 | -8.05
36 | CC1(C)CC2CC(C)(CN2C(=O)c2ccccc2)C1 (stereo not shown) | 8.08
37 | CCC(=O)NC1CC2CCCC(C1)N2Cc1ccc(C)cc1 (stereo not shown) | -37.4
38 | O=C(Oc1ccc([N+](=O)[O-])cc1)N1CCC(N2CCCCC2)CC1 | -65.4
39 | CN1CCN(CCC(=O)Nc2ccc(C3CCCC3)cc2)CC1.Cl | -55.1
40 | COC(=O)c1cc(S(=O)(=O)NCc2ccc3c(c2)OCO3)cn1C | -0.484
41 | Cc1cccc(-n2c(N)c(C(=O)NCCN3CCOCC3)c3nc4ccccc4nc32)c1 | -57.1
42 | Clc1nc(CN2CCOCC2)nc2sc3c(c12)CCC3 | 14.5
43 | Cc1cc(C)c(-c2cc(C)nc3ncnn23)c(C)c1 | 7.75
44 | Cc1ccccc1NC(=O)CN1C(=O)S/C(=C\c2ccc(-c3cccc(C(=O)O)c3C)o2)C1=O | 23.7
45 | COc1ccc(CCN(C)CCC(=O)Nc2cccc(C)c2)cc1OC.Cl | -65.8
46 | COc1cc(NC(=O)COC(=O)Cc2ccc(-c3ccccc3)cc2)cc(OC)c1 | 3.6

Source: publication PMC4336329 (PLoS ONE, 2015)
